# Sampled rows, rich in hits. Any-hit rate of the full collection: about 1.1%.
# GALK inh: blocks human galactokinase activity; P51570; Purified GALK, Kinase-Glo residual ATP luminescence; Potency, µM (doses to about 57.5 µM), for inactives: top-dose activity change, negative = inhibition, usual class: inhibitors; 270,000 tested, 0.007% active; AID 1868; further: potency means the concentration at half of the fitted maximal effect
# Target sequence (P51570 whole entry, looked up): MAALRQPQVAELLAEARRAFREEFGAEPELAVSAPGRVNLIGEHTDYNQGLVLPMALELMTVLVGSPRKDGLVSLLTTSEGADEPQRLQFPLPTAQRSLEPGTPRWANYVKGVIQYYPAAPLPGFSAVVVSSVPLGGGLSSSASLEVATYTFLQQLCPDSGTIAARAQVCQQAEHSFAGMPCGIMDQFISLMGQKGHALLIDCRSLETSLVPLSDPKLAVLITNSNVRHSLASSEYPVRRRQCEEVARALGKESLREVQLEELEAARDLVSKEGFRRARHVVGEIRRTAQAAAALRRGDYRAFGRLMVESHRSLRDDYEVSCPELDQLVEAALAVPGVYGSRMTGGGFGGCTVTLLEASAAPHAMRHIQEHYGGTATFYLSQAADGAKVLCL
#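 Galactose (100 uM) and ATP (35 uM) were turned over by 5 nM GALK for 1 h at RT. Kinase-Glo Plus then converted the remaining ATP into a luminescent signal.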
# LDHA block: inhibitors of human lactate dehydrogenase A. purified LDHA, NADH/diaphorase-resazurin fluorescence; stronger effect = lower value. AID 1347041. P00338. activity change, % (values are at about 110 or 230 µM). 480,000 tested, 0.15% active; in the data active means activity change below about -30%; inconclusive means mostly about -25% to -30%;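 further: plate controls were DMSO wells for no effect and wells without enzyme for full effect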
#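 LDH5 2 nM; NADH 0.06 mM, pyruvate 0.2 mM; 200 mM Tris pH 7.4, EDTA, Tween-20; 5 min RT. Detection: diaphorase 0.133 mg/mL + resazurin 37 µM, fluorescence ex540/em590 at 0 and 20 min; normalized to enzyme-free and DMSO wells.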
# TrxR1 inh: inhibitors of rat thioredoxin reductase 1; recombinant rTrxR1, NADPH fluorescence consumption, selenite substrate; O89049; Potency, µM (highest dose often 114 µM), without a hit: top-dose activity change, negative = inhibition, most hits filed as inhibitors; 390,000 tested, 1% active; further: potency means the concentration at half of the fitted maximal effect; nearly all actives have a fitted effect of over 65% in size
#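 Rat TrxR1 (90 nM in the dispensed reagent) was pre-reduced with 400 uM NADPH for 5 min at room temperature, then incubated with compound for 15 min. After 400 uM selenite was added, NADPH fluorescence (Ex 340/Em 450 nm) was followed for 8 min.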
# a7 integrin act: activates integrin-mediated alleviation for muscular dystrophy. AID 624291. alpha7betagal myoblasts, beta-gal FDG fluorescence, 48 h. 350,000 tested, 0.064% active. Potency, µM (series often up to 38.3 µM), for inactives: at the highest dose activation, actives largely listed as activators;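 further: potency means the concentration at half of the fitted maximal effect; 100% = response of the positive control SU9516; nearly all actives have a fitted effect of over 60% in size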
#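 alpha7betagal+/- myoblasts (passage 13, 250/well) treated 48 h at 37C with compounds at 1:260 dilution of DMSO stock. Lysed, then beta-galactosidase activity read as FDG fluorescence (ex 480/em 540) after 30 min, with pre-read for autofluorescence.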
# PI4K2A block: inhibitors of human PI4K2A | Q9BTU6 | purified PI4K2A, ADP-Glo luminescence, 1 h; stronger effect = lower value | activity change, negative = inhibition, % at 76.9 µM | 420,000 tested, 0.13% active | AID 1346378; in the data active means activity change below about -50%; inconclusive means mostly about -30% to -49%;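 further: -100% = wells without enzyme as full effect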
#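 In this quantitative HTS, ADP production by PI4K2A was quantified luminescently after 1 h at ambient temperature; 100 microM adenosine served as plate-quality control.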
# TrxR1 substrate: rat thioredoxin reductase 1 substrate activity. O89049. purified TrxR1 substrate turnover, NADPH consumption readout. Potency, µM (doses to about 114 µM), inactives show at the top dose activity change, negative = substrate turnover. 390,000 tested, 0.01% active. AID 588456; further: potency means the concentration at half of the fitted maximal effect; nearly all actives have a fitted effect of over 50% in size
#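 Rat TrxR1, dispensed at 90 nM, was prereduced with 400 uM NADPH (final) for 5 min at ~22 deg C, then incubated with compound 15 min before 400 uM selenite. A first-read NADPH fluorescence drop versus no-compound background flagged substrates.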
# * marks the source's active call; other numbers are inactive results; i = inactive; ? = inconclusive; . = no result shown; [ ] = dose if it differs, or a comment. Unless noted, the call rests on the fitted dose curve; in most records, active means well fitted curve in the direction sought with a large enough effect; inconclusive means small, poorly fitted or top-dose-only effect, or another doubt; inactive means no such curve, though single readings can be large; an effect the other way counts as inactive or inconclusive. Unless noted, on the % scale 0 is the no-effect control and ±100 the full control effect.
SMILES,GALK inh,LDHA block,TrxR1 inh,a7 integrin act,PI4K2A block,TrxR1 substrate
CN1/C(=C/C=C/c2n(C)c3cc([N+](=O)[O-])c([N+](=O)[O-])cc3[n+]2C)C(C)(C)c2ccccc21,.,10,.,-22%,-75*,.
Cc1ccc(/C=C/c2nc3ccccc3[nH]2)o1,9%,4,22µM*,-26%,-12,6%[57.1 µM]
O=C1NC(=S)SC1=Cc1ccccc1Cl,.,-17,-32%,0%,-1,-15%
O=C(CSc1nnc(-c2cnccn2)n1Cc1ccco1)c1ccccc1,-2%,0,56µM*,-34%,-1,-1%
O=C(O)c1ccc2c(=O)n3c(nc2c1)/C(=C/c1ccc(C(F)(F)F)cc1)CC3,4%,-3,-1%,1%,-3,29%
Cn1cnc([N+](=O)[O-])c1Sc1nnc(-c2cccnc2)n1C,2%,1,0.63µM*,-13%,-1,6%[57.1 µM]
CCOC(=O)c1sc(S(C)=O)c2c1CCc1conc1-2 (stereo unspecified),.,7,32µM*,-55%,-6,1%
CC(C)(C(=O)NCCc1c[nH]c2ccccc12)c1ccccc1,.,-6,.,.,.,.
Cc1ccc(C(C)NC(=O)C2(c3cccc(F)c3)CCOCC2)s1 (stereo unspecified),.,6,.,.,.,.
O=C(O)c1cccc(N2C(=O)c3cc([N+](=O)[O-])cc4cc([N+](=O)[O-])cc(c34)C2=O)c1,4%,12,11µM*,16%,-67*,-17%
COc1ccc(NC(=O)c2c(NCc3sccc3C)sc3c2CCCCC3)c(OC)c1,.,14,18µM*,.,-6,-2%[57.1 µM]
CCOC(=O)c1sc2nc(CN(C)Cc3ccccc3)[nH]c(=O)c2c1C,.,2,.,.,.,.
CCc1ccc(S(=O)(=O)/N=C2/C=C(Sc3ncn[nH]3)C(=O)c3ccccc32)cc1,-4%,39,?,-54%,-56*,7.9µM*
Cc1ccccc1-c1n[nH]c(=S)n1/N=C/C=C/c1ccco1,2%,4,4µM*,0%,-22,-6%
COc1cc(NC(=O)CSc2ccc(-c3ccco3)nn2)cc(OC)c1,-4%,4,35µM*,9%,-18,2%
CC(C)CNC(=O)C1Nc2ccccc2C2C=CCC12 (stereo unspecified),.,7,10µM*,-6%,-7,9%[57.1 µM]
COc1ccc(-c2nc(CS(=O)CC(=O)NCCC3=CCCCC3)c(C)o2)cc1 (stereo unspecified),1%,4,16µM*,0%,-5,-3%[57.1 µM]
Cc1cc(C(=O)N2CCN(c3ccc(F)cc3)CC2)on1,.,-9,16%[57.1 µM],-13%,-5,9%[57.1 µM]
COC(=O)C1=CN(Cc2ccc(OC)cc2)C=C(C(=O)OC)C1c1ccccc1OC(C)C,.,1,.,.,.,.
COC(=O)C1(NC(=O)COc2cc(Cl)ccc2Cl)CCCCCC1,.,-31*,.,.,.,.
CCOC(=O)N1CCN([C@H]2CS(=O)(=O)C[C@@H]2S(=O)(=O)c2ccc(C)cc2)CC1,.,8,.,.,.,.
COC(=O)Cc1c(C)c2ccc3c(c2oc1=O)CN(Cc1ccc(C)cc1)CO3,.,4,35µM*,.,2,i
COc1ccc(CCN2CC(C(=O)N(C)Cc3ccc(C)o3)CCC2=O)cc1 (stereo unspecified),4%,-6,50µM*,-28%,0,1%
COc1ccccc1NC(=O)c1cc(=O)c2ccc(C)cc2o1,.,-3,.,.,.,.
Cc1ccccc1C(=O)Nc1nnc(S(=O)(=O)N(C)Cc2ccco2)s1,0%,-2,45µM*,-24%,2,4%
SMILES,GALK inh,LDHA block,TrxR1 inh,a7 integrin act,PI4K2A block,TrxR1 substrate
COc1ccc(CNc2ccccc2)cc1Br,-1%,4,13%,-7%,2,-6%
Cc1nc2c(c(=O)[nH]1)C(c1cc(F)ccc1F)CC(=O)N2 (stereo unspecified),.,4,.,.,.,.
COc1cccc(/C=C2\Oc3cc(OS(=O)(=O)c4ccc(C)cc4)ccc3C2=O)c1,.,13,.,.,.,.
Cc1cc(C)cc(N2C(=O)C=CC2=O)c1,.,-13,1.1µM*,-45%,1,-2%
O=C(NCCCn1ccnc1)/C(=C/c1ccco1)NC(=O)c1ccco1,1%,-4,-11%,?,-1,-8%
CCCc1nnc(NC(=O)c2nc(S(=O)(=O)Cc3ccc(C)cc3)ncc2Cl)s1,4%,3,50µM*,-63%,-28,5%
CC(C)OC(=O)n1c(=S)oc2ccccc21,0%,-9,-8%,-24%,4,10%[57.1 µM]
O=C(CCl)Nc1cccc(S(=O)(=O)NC2=NCCC2)c1,-2%,-5,28µM*,-58%,6,4%
CCOc1ccccc1Nc1nc(-c2cc3cccc(OC)c3oc2=O)cs1,.,0,.,.,.,.
Cc1c(CC(=O)NCC(=O)O)c(=O)oc2cc3c(cc12)CCC(C)(C)O3,1%,-9,-1%,2%,-6,484%
CCOC(=O)c1c(C)c(C(=O)Nc2cccc(Cl)c2C)c(C)n1C,.,3,.,.,.,.
CCCOc1ccc(-c2nc(C#N)c(NCCN(C)C)o2)cc1,.,-32*,.,.,.,.
Oc1ccc(-c2nc3cc(C(F)(F)F)ccc3s2)cc1,.,3,.,.,.,.
Cc1ccc(C2C(C#N)=C(N)SC(N)=C2C#N)c(C)c1,3%,15,2.8µM*,10%,-19,-4%
CCNC(=O)NC(=O)CSc1ccc2ccccc2n1,.,1,.,.,.,.
CCCCNc1nc2ccccc2nc1NS(=O)(=O)c1ccccc1,.,-15,.,.,.,.
O=c1c2ccccc2nc2n1CC/C2=C/N1CCN(c2cccc(C(F)(F)F)c2)CC1,5%,9,14µM*,-9%,-1,-1%
O=C(O)c1cccc2cccc(-c3c4ccc(=O)c(O)c-4oc4c(O)c(O)ccc34)c12,.,9,16%[11.4 µM],-16%,-55*,22%[57.1 µM]
O=C(O)c1ccc2nc(-c3ccccc3)sc2c1,0%,-16,-11%,-3%,-52*,-1%
O=C(CCCOc1ccccc1)N1CCN(C(=O)c2ccco2)CC1,0%,-13,12%,-23%[7.66 µM],3,3%
Cc1cc(CNCCN(C)C)c(C)n1-c1cc(S(=O)(=O)N2CCOCC2)ccc1N1CCCC1,.,-14,89µM*,-30%,3,27%

# Screening results deposited in PubChem BioAssay by National Center for Advancing Translational Sciences (NCATS).
